Results filed as inconclusive are left out. Calls of active or inactive are those of the source. How the source made its calls, unless noted: active means hit-call score of the fitted dose curve at least 0.9, where 1 is the maximum; inconclusive means response in the unintended direction; inactive means score below 0.9.
Legend:
[1] = Tanguay_ZF_120hpf_TRUN_legacy: (Legacy) Oregon State University Tanguay Lab 120 Hour Post-fertilization zebrafish Assay for Truncated Body (AID 2283655)
Outline: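 Single dechorionated zebrafish embryos received test chemical from 6 hpf in 0.64% DMSO, kept at 28C. At 120 hpf, brightfield inspection noted any truncated body.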

[2] = Tanguay_ZF_120hpf_NC_legacy: (Legacy) Oregon State University Tanguay Lab 120 Hour Post-fertilization zebrafish Assay for Notochord and Tail Malformation (AID 2283656)
Outline: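 Binary notochord-distortion calls, made by brightfield inspection, form the read-out; activity is fitted in the positive direction against DMSO. Exposure ran statically from 6 to 120 hpf at 28C with 0.64% DMSO.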

[3] = read-out: ABC Transporter (ABCB1), ABCB1 (gene 5243); experiment: CLD_ABCB1_6hr: CellzDirect (CLD) Gene Expression Assay for ABC Transporter (ABCB1) at 6 hours (AID 2283659);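 further: hits raise ABCB1 transcript above the DMSO vehicle baseline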
Outline: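 ABCB1 transcript measured by quantitative nuclease protection assay, chemiluminescent read-out, 6 h after dosing human hepatocyte cultures (0.2% DMSO vehicle, daily redosing). Activity fitted as increase over DMSO baseline; cytotoxicity flagged by phase-contrast morphology.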

[4] = read-out: Broad substrate specificity ATP-binding cassette transporter ABCG2 (Homo sapiens) (UniProt Q9UNQ0); experiment: CLD_ABCG2_6hr: CellzDirect (CLD) Gene Expression Assay for ABC Transporter (ABCG2) at 6 hours (AID 2283660)
Outline: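 ABCG2 mRNA induction measured by qNPA chemiluminescence in human primary hepatocyte cultures, 6 h post-dose. Chemicals tested at several concentrations against a 0.2% DMSO vehicle; positive-direction fit relative to DMSO.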

[5] = read-out: xenobiotic metabolism (CYP1A1), CYP1A1 (gene 1543); experiment: CLD_CYP1A1_6hr: CellzDirect (CLD) Gene Expression Assay for xenobiotic metabolism (CYP1A1) at 6 hours (AID 2283661);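 on AC50: potency for transcript induction above DMSO vehicle baseline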
Outline: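 Read-out 6 h post-dose: qNPA chemiluminescent quantitation of transcript induction against 0.2% DMSO. Cells were cultured primary human hepatocytes from two separate donor preparations; phase-contrast morphology annotated apparent cytotoxicity.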

[6] = read-out: xenobiotic metabolism (CYP1A2), CYP1A2 (gene 1544); experiment: CLD_CYP1A2_6hr: CellzDirect (CLD) Gene Expression Assay for xenobiotic metabolism (CYP1A2) at 6 hours (AID 2283663);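 on AC50: potency is for induction meaning a rise in mRNA above DMSO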
Outline: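 mRNA levels quantified by quantitative nuclease protection assay with chemiluminescence, 6 h after dosing human primary hepatocyte cultures (two donors) across several concentrations, vehicle 0.2% DMSO. Induction fitted upward versus DMSO; phase-contrast cytotoxicity annotated.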

[7] = read-out: xenobiotic metabolism (CYP2C9), CYP2C9 (gene 1559); experiment: CLD_CYP2C9_6hr: CellzDirect (CLD) Gene Expression Assay for xenobiotic metabolism (CYP2C9) at 6 hours (AID 2283664)
Outline: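 Readout is qNPA chemiluminescence of CYP2C9 mRNA, taken 6 h after dosing of cultured human liver primary cells at several concentrations. Activity is the increase over 0.2% DMSO baseline. Morphology-based cytotoxicity flagged yes/no.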

[8] = Tanguay_ZF_120hpf_TR_legacy: (Legacy) Oregon State University Tanguay Lab 120 Hour Post-fertilization zebrafish Assay for Touch Response (AID 2283667)
Outline: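 Readout is presence or absence of touch response in 120 hpf zebrafish larvae, assessed by brightfield observation after continuous static exposure at 28C. Final vehicle was 0.64% (vol/vol) DMSO.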

[9] = read-out: glucuronosyltransferase (UGT1A1), UGT1A1 (gene 54658); experiment: CLD_UGT1A1_6hr: CellzDirect (CLD) Gene Expression Assay for glucuronosyltransferase (UGT1A1) at 6 hours (AID 2283672)
Outline: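 UGT1A1 mRNA induction, read by quantitative nuclease protection assay, 6 h after dosing primary human hepatocytes (two donors, 0.2% DMSO vehicle). Gain of signal fitted relative to vehicle.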

[10] = read-out: ABC Transporter (ABCB11), ABCB11 (gene 8647); experiment: CLD_ABCB11_24hr: CellzDirect (CLD) Gene Expression Assay for ABC Transporter (ABCB11) at 24 hours (AID 2283674; active means hit-call score of the fitted dose curve at least 0.9, where 1 is the maximum; inactive means score below 0.9)
Outline: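 ABCB11 transcript was quantified by qNPA chemiluminescence in cultured human liver hepatocytes 24 hours after dosing. Fresh dosing solutions were applied on consecutive days, against a 0.2% DMSO vehicle. Cytotoxicity was noted by phase-contrast morphology.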

[11] = read-out: Cytochrome P450 2B6 (Homo sapiens) (UniProt P20813); experiment: CLD_CYP2B6_6hr: CellzDirect (CLD) Gene Expression Assay for xenobiotic metabolism (CYP2B6) at 6 hours (AID 2283677);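 further: actives raise CYP2B6 transcript above DMSO baseline so AC50 marks an inducer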
Outline: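 CYP2B6 transcript levels, read by chemiluminescent qNPA, were fitted for increase versus DMSO baseline; cultured human liver hepatocytes from two donor preparations were harvested 6 h after exposure to test chemicals at multiple concentrations.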

[12] = read-out: Cytochrome P450 2C19 (Homo sapiens) (UniProt P33261); experiment: CLD_CYP2C19_6hr: CellzDirect (CLD) Gene Expression Assay for xenobiotic metabolism (CYP2C19) at 6 hours (AID 2283678)
Outline: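 CYP2C19 transcript induction was quantified by quantitative nuclease protection assay with chemiluminescent read-out, 6 h after dosing. Cells were primary human hepatocytes from two donor preparations, given fresh dosing solutions daily in 0.2% DMSO vehicle. Activity was relative to DMSO.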

[13] = read-out: matrix metalloproteinase-1 (MMP1), MMP1 (gene 4312); experiment: LTEA_HepaRG_MMP1: Life Technologies and Expression Analysis (LTEA) Assay for matrix metalloproteinase-1 (MMP1) using HepaRG (AID 2283658; active means hit-call score of the fitted dose curve at least 0.9, where 1 is the maximum; inactive means score below 0.9); details: mRNA level, 48 h; actives raise or lower the signal
Outline: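 In this screen, human liver HepaRG cultures receive each chemical in duplicate for 48 h (top 100 uM, 0.5% DMSO). MMP1 expression is then quantified by TaqMan qRT-PCR with ACTB/GAPDH/POLR2A normalization.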

[14] = test system: Thyroperoxidase (TPO), gene 54314; experiment: CCTE_Simmons_AUR_rTPO: CCTE's Amplex UltraRed Assay for Thyroperoxidase (TPO) Inhibition, Simmons Lab (AID 2283662);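 on AC50: potency for loss of signal meaning inhibition of peroxidase activity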
Outline: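 Cell-free peroxidase activity assay using rat thyroid gland microsomes with excess H2O2 (300 uM) and 25 uM Amplex UltraRed. Compounds tested from 5 nM to 87.5 uM; fluorescence measured after 30 min at 37C, analysed relative to DMSO baseline.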

[15] = read-out: alkyl and aryl transferase (GSTA2), GSTA2 (gene 2939); experiment: CLD_GSTA2_6hr: CellzDirect (CLD) Gene Expression Assay for alkyl and aryl transferase (GSTA2) at 6 hours (AID 2283666)
Outline: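 GSTA2 transcript induction at 6 h, quantified by nuclease protection (qNPA) with chemiluminescent detection, in human liver primary hepatocytes exposed to several compound concentrations with 0.2% DMSO as baseline; phase-contrast morphology annotated apparent cytotoxicity.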

[16] = read-out: xenobiotic metabolism (CYP1A1), CYP1A1 (gene 1543); experiment: CLD_CYP1A1_24hr: CellzDirect (CLD) Gene Expression Assay for xenobiotic metabolism (CYP1A1) at 24 hours (AID 2283673);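 further: CYP1A1 mRNA level by quantitative nuclease protection with chemiluminescence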
Outline: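 Transcript levels were read at 24 h by qNPA chemiluminescence in human liver primary cells. Cells got daily fresh dosing at multiple concentrations (vehicle 0.2% DMSO). Induction fitted upward against DMSO; phase-contrast cytotoxicity annotated.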

[17] = read-out: sulfotransferase (SULT2A), SULT2A1 (gene 6822); experiment: CLD_SULT2A_6hr: CellzDirect (CLD) Gene Expression Assay for sulfotransferase (SULT2A) at 6 hours (AID 2283669);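 further: hits raise transcript level above the DMSO vehicle baseline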
Outline: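 Measured 6 h after dosing, SULT2A1 mRNA in human hepatocyte lysates was quantified by S1 nuclease protection with chemiluminescent detection. Increases fitted against 0.2% DMSO vehicle baseline; phase-contrast cytotoxicity recorded yes/no.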

[18] = CLD_ACTIN_24hr: CellzDirect (CLD) Gene Expression Assay for Baseline Control (Actin) at 24 hours (AID 2283670)
Outline: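 This 24 h qNPA (S1 nuclease protection, chemiluminescence) actin transcript readout in cultured human liver primary cells serves as baseline control. Signal is fitted upward relative to 0.2% DMSO; chemicals tested at multiple concentrations across two donor preparations.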

Measured: AC50

Sequence of Cytochrome P450 2C19 (Homo sapiens) (P33261 whole entry, looked up): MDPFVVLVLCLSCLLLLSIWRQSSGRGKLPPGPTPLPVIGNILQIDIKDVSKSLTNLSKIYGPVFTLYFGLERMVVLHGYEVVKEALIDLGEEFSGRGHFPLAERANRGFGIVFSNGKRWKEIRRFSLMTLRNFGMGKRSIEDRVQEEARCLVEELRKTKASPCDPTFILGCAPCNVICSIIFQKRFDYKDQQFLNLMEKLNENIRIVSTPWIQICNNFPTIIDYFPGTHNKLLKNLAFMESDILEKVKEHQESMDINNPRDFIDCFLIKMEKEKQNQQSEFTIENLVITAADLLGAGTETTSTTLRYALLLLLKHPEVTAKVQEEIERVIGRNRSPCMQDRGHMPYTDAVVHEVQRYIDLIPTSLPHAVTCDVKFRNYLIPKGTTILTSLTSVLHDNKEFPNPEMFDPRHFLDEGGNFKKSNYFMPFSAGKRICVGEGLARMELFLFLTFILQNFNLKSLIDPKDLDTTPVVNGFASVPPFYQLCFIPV
Sequence of Broad substrate specificity ATP-binding cassette transporter ABCG2 (Homo sapiens) (Q9UNQ0 whole entry, looked up): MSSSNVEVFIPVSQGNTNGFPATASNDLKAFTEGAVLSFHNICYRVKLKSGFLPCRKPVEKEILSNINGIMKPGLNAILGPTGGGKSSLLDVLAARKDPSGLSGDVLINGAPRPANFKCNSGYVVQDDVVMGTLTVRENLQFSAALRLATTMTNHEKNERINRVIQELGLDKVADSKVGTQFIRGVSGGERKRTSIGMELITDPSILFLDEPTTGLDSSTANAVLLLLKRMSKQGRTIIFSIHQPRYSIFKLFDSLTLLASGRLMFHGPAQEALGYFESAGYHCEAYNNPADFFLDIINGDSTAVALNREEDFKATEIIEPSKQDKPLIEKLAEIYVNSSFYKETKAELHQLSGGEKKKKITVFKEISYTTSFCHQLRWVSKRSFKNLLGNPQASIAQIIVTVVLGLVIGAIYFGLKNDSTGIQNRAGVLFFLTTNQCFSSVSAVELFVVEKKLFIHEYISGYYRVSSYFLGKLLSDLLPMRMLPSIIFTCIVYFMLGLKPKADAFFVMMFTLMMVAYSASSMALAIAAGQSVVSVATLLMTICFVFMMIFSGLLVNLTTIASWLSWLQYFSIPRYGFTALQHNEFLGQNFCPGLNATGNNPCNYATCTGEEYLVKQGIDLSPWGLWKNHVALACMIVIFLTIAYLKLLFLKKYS

CCOP(=O)(OCC)Oc1cc(C)nc(C(C)C)n1
active: [11] 20 µM
inactive: [1] | [2] | [3] | [4] | [5] | [6] | [7] | [8] | [9] | [10] | [12]

CC(C1CC1)C(O)(Cn1cncn1)c1ccc(Cl)cc1 (configuration not stated)
active: [6] 0.00638 µM | [11] 1.28 µM
inactive: [1] | [2] | [3] | [4] | [7] | [8] | [9] | [12]

CCOC(=O)CC(SP(=O)(OC)OC)C(=O)OCC (configuration not stated)
inactive: [1] | [2] | [13] | [3] | [6] | [8] | [9] | [10] | [12]
active: [14] 29.2 µM | [11] 14.4 µM

CCOP(=O)(NC(C)C)Oc1ccc(SC)c(C)c1 (configuration not stated)
inactive: [1] | [2] | [14] | [15] | [8] | [9]
active: [6] 4.22 µM | [16] 20 µM | [11] 3.13 µM

CC(=NC#N)N(C)Cc1ccc(Cl)nc1
inactive: [1] | [2] | [4] | [7] | [8] | [17] | [9] | [10] | [11] | [12]

CSC1=N[C@@](C)(c2ccccc2)C(=O)N1Nc1ccccc1
inactive: [1] | [2] | [3] | [6] | [7] | [15] | [8] | [18] | [9]
active: [14] 25.7 µM | [11] 1.88 µM

FC(F)C(F)(F)OCC(Cn1cncn1)c1ccc(Cl)cc1Cl (configuration not stated)
inactive: [2] | [18] | [9]
active: [1] 49.6 µM | [5] 2.47 µM | [6] 2.45 µM | [8] 34.8 µM | [11] 1.12 µM

O=[N+]([O-])c1cc(C(F)(F)F)c(Cl)c([N+](=O)[O-])c1Nc1ncc(C(F)(F)F)cc1Cl
inactive: [1] | [7] | [8] | [11] | [12]

CSc1nc(NC(C)C)nc(NC(C)C)n1
active: [11] 4.01 µM
inactive: [2] | [13] | [3] | [4] | [6] | [7] | [15] | [8] | [9] | [12]

O=C(O)c1cc(Oc2ccc(C(F)(F)F)cc2Cl)ccc1[N+](=O)[O-]
inactive: [1] | [2] | [3] | [4] | [7] | [8] | [9] | [10] | [11] | [12]
